# The list is not random: actives were taken first. Their share in the collection is about 22%.
# F-actin modifier: alters cytoskeleton assembly in HUVEC cells; inhibition, % at 2 µM; HUVEC TNFa F-actin phalloidin imaging, high content; hit rate 0.18% among 91,000; AID 836;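 active means inhibition above the batch mean plus 3 SD and confirmed as a hit by visual image inspection, cut at about 30% in these data, passing the limit was not always enough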
# CYP2C9 inh: human CYP2C9 inhibition; P11712; CYP2C9 Supersomes, luciferin-H conversion, luminescence; inhibition, % at 5 µM; hit rate 20% among 96,000; AID 777;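 active means blocking of liver enzyme CYP2C9 beyond about 50% at 5 µM, limit read from the data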
# Target sequence (P11712 whole entry, looked up): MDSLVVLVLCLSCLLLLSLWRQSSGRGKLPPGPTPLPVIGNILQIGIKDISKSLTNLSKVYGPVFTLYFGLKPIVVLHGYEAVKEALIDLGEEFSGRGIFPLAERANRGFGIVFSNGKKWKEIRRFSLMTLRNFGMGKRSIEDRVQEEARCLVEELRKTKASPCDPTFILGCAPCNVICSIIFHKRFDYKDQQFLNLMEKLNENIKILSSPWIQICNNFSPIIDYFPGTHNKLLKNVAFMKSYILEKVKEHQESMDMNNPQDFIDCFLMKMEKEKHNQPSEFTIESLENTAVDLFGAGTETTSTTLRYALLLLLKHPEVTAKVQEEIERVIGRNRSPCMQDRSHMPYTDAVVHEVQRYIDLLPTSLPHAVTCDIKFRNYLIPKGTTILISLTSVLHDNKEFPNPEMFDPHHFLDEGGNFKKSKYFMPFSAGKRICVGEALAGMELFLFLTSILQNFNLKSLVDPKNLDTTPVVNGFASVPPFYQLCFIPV
# CYP2C19 inh: human CYP2C19 inhibition | P33261 | CYP2C19 Supersomes, luciferin-H EGE luminescence, 30 min | inhibition, % at 5 µM | hit rate 21% among 96,000;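 active means CYP2C19 inhibition above a set limit at 5 µM in the primary screen, cut at about 50% in these data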;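 further: plate controls were negative control wells for no effect and 2.5 mM tranylcypromine positive control for full effect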
# CYP2C9 act: activators of human CYP2C9; hit rate 1.4% among 96,000; P11712; recombinant CYP2C9, luciferin-H conversion, luminescence; hits give high values; factor 1 = untreated enzyme, 0 = blocked; AID 1024; activation factor at 5 µM;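 active means activation factor of 2 or more for CYP2C9 at a 5 µM dose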;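 further: 0 = sulfaphenazole-blocked wells and 1 = vehicle-only wells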
# CYP2C19 activ: increases human CYP2C19 enzyme activity. activation factor at 5 µM. AID 1025. recombinant CYP2C19, luciferin-H EGE luminescence; hits give high values; 0 = fully inhibited enzyme, 1 = untreated enzyme. 96,000 tested, under 10 active;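 active means activation factor of at least 2 at 5 µM in the primary screen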;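 further: 0 = wells with 2.5 mM tranylcypromine and 1 = vehicle-only wells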
# E-sel TNF inh: TNF alpha driven E-selectin expression inhibition | inhibition, % at 2 µM | hit rate 0.71% among 120,000 | HUVEC TNFa-induced E-selectin immunofluorescence, high content;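 active means inhibition above the batch mean plus 3 SD, and confirmed as a hit on visual image review, cut at about 43% in these data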;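 further: 0% = TNF-stimulated DMSO wells and 100% = unstimulated control wells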
# * = called active by the depositor; · = no result given.
SMILES,F-actin modifier,CYP2C9 inh,CYP2C19 inh,CYP2C9 act,CYP2C19 activ,E-sel TNF inh
COc1ccc(N=Cc2sc(O)c3ccccc23)cc1,7.0,9.7,19.6,0.9,0.8,18.7
CCCCOc1ccc(NC(=O)CSc2nnnn2C)cc1,1.2,-9.4,-23.3,1.1,1.2,16.2
COc1cc(C)c(N(C(C)=O)c2ccccc2)c(C)c1,25.4,31.0,61.3*,0.7,0.4,-12.1
Cc1nn2c(N3CCN(C(=O)c4ccco4)CC3)cc(C(C)(C)C)nc2c1-c1ccccc1,-5.9,57.6*,8.9,0.4,0.9,-4.6
CSc1cccc(NC(=O)CN(c2cccc(C)c2)S(C)(=O)=O)c1,6.2,62.0*,72.5*,0.4,0.3,-26.1
Cc1nnc(SCc2ccc3c(c2)OCO3)s1,8.8,54.7*,69.4*,0.5,0.3,6.6
COc1ccccc1C(=O)OCc1c(F)cccc1Cl,8.8,-237.4,72.7*,3.4*,0.3,35.1
O=c1c2ccccc2c(-c2ccc(Cl)cc2)nn1-c1ccccc1,·,26.4,19.9,0.7,0.8,·
CCOc1ccc(C(CCc2ccccc2)NC(=O)c2ccccc2)cc1OCC (configuration not stated),-16.9,67.7*,75.8*,0.3,0.2,-6.7
COc1ccc(CSCCN)cc1Cl,-6.7,46.8,64.3*,0.5,0.4,2.0
Cc1ccc(-n2nnnc2Sc2nc([N+](=O)[O-])nn2C)cc1C,11.2,·,·,·,·,-0.7
CCN(C(=O)c1cc(Cl)ccc1OC)c1ccccc1C,2.4,·,·,·,·,-4.1
CN(C)c1ccc(NC(=O)CN2CCN(CC(=O)Nc3ccc(F)cc3)CC2)cc1,·,5.3,12.8,0.9,0.9,-0.6
Nc1c(C2=NCCO2)nnn1Cc1ccccc1,-12.6,-52.4,-5.9,1.5,1.1,-24.4
CC(=O)Nc1ccc(N(C)C)cc1[N+](=O)[O-],-36.4,-25.2,-15.2,1.3,1.2,-57.3
Cc1ccc(NC(=O)C2(NC(=O)c3cccc(N4C(=O)CSC4c4ccccc4)c3)CCCCC2)cc1 (configuration not stated),6.2,83.8*,3.8,0.2,1,-32.7
CCOC(=O)Cc1csc(NC(=O)CSc2nnc(-c3ccc(C)cc3)o2)n1,-6.2,83.8*,38.0,0.2,0.6,4.4
C[C@H](NC(=O)c1ccccc1Cl)C(=O)OCC(=O)N1CC2(C)CC1CC(C)(C)C2 (some centres not stated),·,·,·,·,·,15.0
COC1(OC)N=C(N)C2(C#N)C(c3ccc4c(c3)OCO4)C12C#N (configuration not stated),22.4,-10.8,17.3,1.1,0.8,-0.3
CCc1cc(=O)oc2cc(C)c(CN3CCCC3)c(O)c12,-7.1,-9.1,-15.8,1.1,1.2,21.1
FC(F)(F)c1ccc2c(c1)[nH]c(=S)n2C1CC1,·,·,·,·,·,-19.4
CCC1C(O)=C(c2ccccn2)C(=N)N1c1ccccc1 (configuration not stated),·,6.2,32.0,0.9,0.7,·
CC1CCN(C(=O)Cn2cc3c(n2)CCCC3)CC1,-24.5,14.6,55.2*,0.9,0.4,·
Cc1c(Cl)cccc1NC(=O)C1CCN(S(C)(=O)=O)CC1,·,·,·,·,·,-2.8
Oc1ccccc1-c1nc2cnccn2c1Nc1ccc2c(c1)OCCO2,15.4,93.9*,91.9*,0.1,0.1,4.3
SMILES,F-actin modifier,CYP2C9 inh,CYP2C19 inh,CYP2C9 act,CYP2C19 activ,E-sel TNF inh
CCOC(=O)C1=C(CP(=O)(c2ccccc2)c2ccccc2)NC(=O)NC1c1ccc(OC)cc1 (configuration not stated),·,·,·,·,·,-48.8
COc1ccccc1NC(=O)c1ccc(CN(c2cc(Cl)ccc2C)S(=O)(=O)c2ccccc2)cc1,-65.9,19.6,-3.5,0.8,1,·
CC(C)(C)c1ccc(C(=O)OCCNC(=O)c2c(Cl)nc3ccccn23)cc1,-10.9,92.4*,59.1*,0.1,0.4,22.1
c1ccc(-c2cc(N3CCCCC3)ncn2)cc1,-1.7,21.3,87.0*,0.8,0.1,-5.2
Cc1ccc(C(=O)OCc2nnc(-c3ccccc3)o2)o1,·,41.9,79.9*,0.6,0.2,-26.8
Cc1ccc(N2C(=O)c3ccccc3C2Nc2ccccc2)nc1 (configuration not stated),13.1,2.7,21.7,1,0.8,·
O=C1NC(=S)N/C1=C/c1cc([N+](=O)[O-])ccc1N1CCOCC1,·,·,·,·,·,12.0
CC1CCCN(S(=O)(=O)c2coc(C(N)=O)c2)C1 (configuration not stated),0.0,·,·,·,·,·
Cc1occc1C(=O)Nc1cccc(C(=O)O)c1,-4.4,41.4,71.0*,0.6,0.3,-18.4
COc1ccc(N(CC(=O)NCc2ccccn2)S(=O)(=O)c2ccccc2[N+](=O)[O-])c(OC)c1,·,·,·,·,·,-1.0
Cn1c(=O)c2c(nc(Sc3n[nH]c(N)n3)n2Cc2ccccc2Cl)n(C)c1=O,15.3,15.1,53.8*,0.8,0.5,·
Clc1ccc2[nH]c3c(N4CCC5(CC4)OCCO5)ncnc3c2c1,-36.3,72.9*,75.9*,0.3,0.2,-0.9
Fc1ccc(C(CCCn2nnc(-c3cccnc3)n2)c2ccc(F)cc2)cc1,-13.9,58.7*,58.7*,0.4,0.4,1.6
COCCCNC(=O)c1ccc(CS(=O)(=O)c2ccc(OC)cc2)o1,·,4.4,-10.9,1,1.1,-5.6
COC(=O)C1=C(C)N(CC2CCCO2)C(=O)/C1=C\c1ccc(O)cc1 (configuration not stated),-7.3,62.7*,50.0*,0.4,0.5,3.0
CCOC(=O)c1c(NC(=O)CSc2nc3ccccc3s2)sc(C(C)=O)c1C,-3.0,77.6*,29.2,0.2,0.7,-36.0
CNC(=O)Nc1ccccc1C(=O)NCc1ccccc1,5.5,14.5,36.8,0.9,0.6,-111.6
COc1ccc(OC)c(Cc2nnc(CCC(=O)N3CCCCC3)o2)c1,·,·,·,·,·,-10.8
Nc1c(-c2cccc(Cl)c2)cnn1-c1cccc(C(F)(F)F)c1,-9.0,-25.4,23.5,1.3,0.8,31.6
Cc1cc(C)c(S(=O)(=O)c2ccccc2)c(N(C)C)n1,10.6,41.8,63.6*,0.6,0.4,-45.8
COc1ccc(/C=C(\NC(=O)c2cccs2)C(=O)Nc2ccc(C)cc2)cc1OC,·,·,·,·,·,-23.1
CC(OC(=O)c1cccs1)C(=O)NCc1ccco1 (configuration not stated),9.8,37.1,85.8*,0.6,0.1,3.6
CCc1[nH]nc2c1C(C(C)C)C(C#N)=C(N)O2 (configuration not stated),·,32.1,74.9*,0.7,0.3,·
COc1ccccc1-n1c(SCC(=O)N2CCc3ccccc32)nc2c(c1=O)SCC2,12.9,20.1,-5.0,0.8,1.1,·
Cc1ccc(-n2c(C)cc(/C=c3/sc4nc5ccccc5n4c3=O)c2C)cc1,·,23.1,-7.6,0.8,1.1,4.5
COC(=O)C(C)N(C(=O)c1ccc(C(=O)c2ccccc2)cc1)c1c(C)cccc1C (configuration not stated),3.3,98.0*,94.2*,0,0.1,10.2
CCC(NC(=O)OC(C)(C)C)C(=O)Oc1ccc2c3c(c(=O)oc2c1)CCC3 (configuration not stated),4.6,-78.1,7.8,1.8,0.9,·
